Bioassay records: PubChem, National Center for Advancing Translational Sciences (NCATS)
A selection: hits, their analogues and other compounds. The true share with any hit is near 0.43%.
GAA glycogen: GAA glycogen-cleavage inhibition or activation; P10253; recombinant GAA, glycogen substrate, Amplex Red glucose oxidase fluorescence; Potency, µM (titrated, usually from 76.4 µM), actives largely listed as inhibitors; actives 0.38% (n = 300,000); AID 2100;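 further: the screen sought inhibitors and activators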
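Recombinant enzyme (4 nM final) with compounds titrated up to 77 uM and bovine liver glycogen (30 ug) in citrate pH 5.0, 0.01% Tween-20, 37 C 40 min. Released glucose detected by Amplex Red/glucose oxidase (Ex 573/Em 610); AC50 from Hill fits.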
GLA inh pH 4.5: blocks human alpha-galactosidase A at pH 4.5 | purified enzyme, 4-MU-alpha-Gal fluorescence, pH 4.5 | activity change, negative = inhibition, % at 105 µM | 230,000 tested, under 10 active | AID 1467
Target sequence (P06280 whole entry, looked up): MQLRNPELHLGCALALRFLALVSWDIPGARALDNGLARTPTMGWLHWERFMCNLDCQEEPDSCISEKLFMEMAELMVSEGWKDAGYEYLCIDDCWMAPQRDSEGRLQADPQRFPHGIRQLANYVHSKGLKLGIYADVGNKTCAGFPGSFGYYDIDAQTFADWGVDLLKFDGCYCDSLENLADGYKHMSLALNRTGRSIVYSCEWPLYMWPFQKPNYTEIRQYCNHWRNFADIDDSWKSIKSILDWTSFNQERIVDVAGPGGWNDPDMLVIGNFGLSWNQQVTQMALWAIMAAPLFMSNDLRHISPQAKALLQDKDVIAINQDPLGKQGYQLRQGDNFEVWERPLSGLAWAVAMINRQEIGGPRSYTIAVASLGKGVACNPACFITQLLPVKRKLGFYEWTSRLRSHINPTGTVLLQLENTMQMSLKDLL
GLA spleen mod: alpha-galactosidase A (human) modulation; AID 2107; actives 0.008% (n = 240,000); human spleen homogenate, 4MU-alpha-Gal fluorescence, 40 min; Potency, µM (highest dose often 80 µM), actives largely listed as inhibitors
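Human spleen homogenate (1 ug) as enzyme source, 4-methylumbelliferyl-alpha-D-galactopyranoside 1 mM final, citrate/phosphate pH 5.0 with 0.01% Tween-20. Compounds 40 min at 37C, NaOH/glycine stop; fluorescence Ex 365/Em 440, Hill-fit AC50.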
GAA inhib: alpha-glucosidase (human) inhibition; P10253; purified human GAA, 4-MU-alpha-glucoside fluorescence; Potency, µM (highest dose often 76.9 µM), actives largely listed as inhibitors; actives 0.005% (n = 200,000); AID 1466
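Compounds are titrated up to 77 uM against 4 nM human enzyme. Substrate 4-methylumbelliferyl-alpha-D-pyranoside (400 uM) reacts 20 min at room temperature in pH 5.0 buffer; liberated 4-methylumbelliferone is read at 440 nm.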
GAA spleen mod: inhibitors or activators of human alpha-glucosidase in spleen homogenate; human spleen homogenate, 4-MU-alpha-glucoside fluorescence; actives 0.006% (n = 240,000); P10253; Potency, µM (series often up to 79.9 µM), hits mostly inhibitors
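Compounds were titrated against alpha-glucosidase in spleen homogenate at pH 5.0, with 1 mM 4-methylumbelliferyl substrate for 40 min at 37 C. Reactions were quenched with pH 10 NaOH/glycine and fluorescence measured.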
N370S GC: inhibits or activates N370S mutant glucocerebrosidase | P04062 | N370S GC spleen homogenate, 4MU-glucoside fluorescence | Potency, µM (series often up to 59.4 µM), most hits filed as inhibitors | actives 0.092% (n = 330,000)
Hits are given with their value; i = inactive; ? = inconclusive; nt = no result shown; ! = not active in a repeat; [ ] = remark or other dose. The call rests on the fitted dose curve; in most records, active means well fitted curve in the direction sought with a large enough effect; inconclusive means small, poorly fitted or top-dose-only effect, or another doubt; inactive means no such curve, though single readings can be large; an effect the other way counts as inactive or inconclusive.

SMILES	GAA glycogen	GLA inh pH 4.5	GLA spleen mod	GAA inhib	GAA spleen mod	N370S GC
Cc1nc(N2CCC(C)CC2)c2nnn(Cc3ccccc3)c2n1	i	i	i	i	i	i
O=C1C=C(NCc2ccccc2)c2ccccc2C1=O	i	i	i	i	i	i
Cc1cc(C)c2c(-n3cccc3)c(C(=O)NCC(C)c3ccccc3)sc2n1 (centres undefined)	i	nt	nt	nt	nt	nt
COc1cc(CN2CCN(C(=O)CC(C)C)CC2)cc(OC)c1O	40µM	i	i	i	i	i
OCc1ccc(-c2ccc(-c3ccc(CO)s3)o2)s1	nt	?	?	nt	i	?
Cc1ccc(-c2nnc(Nc3ccc(F)cc3)c3ccccc23)cc1S(=O)(=O)N1CCN(C)CC1	i	nt	nt	nt	nt	nt
Cc1ccc(-c2nc3ncccn3c2NC2CCCCC2)o1	28µM	i	i	i	i	i
COc1cc(NC(=O)CN(c2cc(C)cc(C)c2)S(=O)(=O)c2c(C)[nH]c(=O)[nH]c2=O)cc(OC)c1	i	nt	nt	nt	nt	?
COc1ccc(C(=O)N2CCN(Cc3cc(OC)c(O)c(OC)c3)CC2)cc1OC	20µM	i	i	i	i	i
OCCCNC(=S)Nc1ccc(Nc2ccccc2)cc1	14µM	i	i	i	i	i
Cc1ccc(-c2nnc3c4ccccc4c(C)nn23)cc1S(=O)(=O)N1CCN(CCO)CC1	i	i	i	i	i	16µM
COc1ccc(C(=O)N/N=C/c2c(CO)cnc(C)c2O)cc1	i	i	i	i	i	i
CCC(C)NC(=O)CN(c1cc(C)cc(C)c1)S(=O)(=O)c1c(C)[nH]c(=O)[nH]c1=O (centres undefined)	i	i	i	nt	i	10µM
CCN=c1scc(C)n1/N=C/c1cc(Br)c(O)c(Br)c1	i	i	i	i	i	i
CCOC(=O)c1c(CSc2ccccc2)n(C)c2cc(Br)c(OCC(O)CNC(CO)(CO)CO)cc12 (centres undefined)	i	i	i	i	i	14.1µM
Clc1ccccc1-c1nccc(NCc2ccccc2)n1	nt	nt	i	nt	i	3.5µM
Oc1ccc(NC(=S)Nc2ccccc2)cc1	11µM!	i	i	i	i	?
Clc1cccc(-c2nc3ccccn3c2Nc2ccc3c(c2)OCCO3)c1	4µM	nt	nt	nt	nt	nt
Cc1cccc(Nc2cc(C)c3c(O)cccc3n2)c1C	10µM	i	i	i	i	i
Oc1ccc(/C=N/Nc2ncc(Br)cn2)c(O)c1	28µM	i	i	i	i	i
OC(CNc1nc(-c2cccnc2)nc2ccccc12)c1ccccc1 (centres undefined)	nt	nt	nt	nt	nt	10µM
O=C(CN1CCC(NC(=O)Nc2ccccc2)CC1)Nc1ccc([N+](=O)[O-])cc1	i	nt	nt	nt	nt	i
Cc1ccc(-c2nc3ncccn3c2NC(=O)C2CC2)cc1	i	i	i	i	i	i
CC(NC(=S)NCCc1ccccc1)C(c1cccs1)N1CCN(C)CC1 (centres undefined)	i	i	i	i	i	11µM
CC1CCC2C(=O)N3C(CCC(C)C3c3ccc(-c4ccco4)cc3)C(=O)N2C1c1ccc(-c2ccco2)cc1 (centres undefined)	nt	nt	i[17.5 µM]	nt	i[17.4 µM]	i[12.8 µM]
SMILES	GAA glycogen	GLA inh pH 4.5	GLA spleen mod	GAA inhib	GAA spleen mod	N370S GC
Oc1ccccc1/C=N/Nc1nccnc1Cl	i	i	i	i	i	i
O=C1CCCC2=C1C(c1ccc(O)c(O)c1)Nc1ccc3ncccc3c12 (centres undefined)	2.8µM	i	i	i	i	i
Cc1ccc(N(C)C(=O)N2CCN(S(=O)(=O)c3ccc(C)cc3)CC2)cc1	i	i	i	?	i	i
Cc1cccc(NC(=S)N(CCCN2CCOCC2)Cc2ccccn2)c1	i	i	i	i	i	?
O=C(/C=C\c1ccc(O)c(O)c1)O[C@@H]1C[C@](O)(C(=O)O)C[C@@H](O)[C@@H]1O	nt	i	i	nt	i	i
Cc1cc(C)cc(N(CC(=O)Nc2ccc(C(F)(F)F)cc2)S(=O)(=O)c2c(C)[nH]c(=O)[nH]c2=O)c1	i	nt	nt	nt	nt	2.2µM
COC(=O)c1cc(NC(=O)COC(=O)CN2C(=O)C3CC=CCC3C2=O)cc(C(=O)OC)c1 (centres undefined)	nt	nt	nt	nt	nt	i
Cc1cc(C)c2c(-n3cccc3)c(C(=O)NNS(=O)(=O)c3ccc(Cl)cc3)sc2n1	20µM	i	i	i	i	i
Brc1ccc(-c2nc3ncccn3c2Nc2ccc3c(c2)OCCO3)o1	22µM	i	i	i	i	i
CCN(C(=O)c1c(C)cc(=O)oc1C)c1ccc2c(c1)OCO2	i	i	i	i	i	i
O=[N+]([O-])c1ccc(N/N=C/c2cccc(O)c2O)cc1	?	nt	nt	nt	nt	i
O=C(NNC(=O)c1ccccc1F)C1=NN(c2ccccc2)C(=O)CC1	50µM	nt	nt	nt	nt	i
CCCCc1cc2c(cn1)=C(OC(=O)c1ccco1)C(C)(OC(=O)CC)C(=O)C=2 (centres undefined)	nt	i	i[17.5 µM]	nt	i[17.4 µM]	i[12.8 µM]
CC1(C)C(c2ccco2)=[N+]([O-])C2(CCCCC2=O)N1O (centres undefined)	i	i	i	i	i	i
C/C(=C\C(=O)c1cccnc1)Nc1ccc(O)cc1	14µM	i	i	i	i	i
CC(C)C[C@H](NC(=O)CNC(=O)[C@H](C)NC(=O)[C@H](CC(C)C)NC(=O)[C@H](CCCNC(=N)N)NC(=O)[C@H](Cc1cnc[nH]1)NC(=O)[C@@H](NC(=O)[C@@H](NC(=O)[C@@H]1CSSC[C@H](NC(=O)[C@@H](N)CO)C(=O)N[C@@H](CC(N)=O)C(=O)N[C@@H]([C@@H](C)O)C(=O)N[C@@H](C)C(=O)N[C@@H]([C@@H](C)O)C(=O)N1)C(C)C)[C@@H](C)O)C(=O)N[C@@H](CC(C)C)C(=O)N[C@@H](CO)C(=O)N[C@@H](CCCNC(=N)N)C(=O)N[C@@H](CO)C(=O)NCC(=O)NCC(=O)N[C@H](C(=O)N[C@H](C(=O)N[C@@H](CCCCN)C(=O)N[C@@H](CC(=O)O)C(=O)N[C@@H](CC(N)=O)C(=O)N[C@@H](Cc1ccccc1)C(=O)N[C@H](C(=O)N1CCC[C@H]1C(=O)N[C@H](C(=O)N[C@@H](CC(N)=O)C(=O)N[C@H](C(=O)NCC(=O)N[C@@H](CO)C(=O)N[C@@H](CCCCN)C(=O)N[C@@H](C)C(=O)N[C@@H](Cc1ccccc1)C(N)=O)C(C)C)[C@@H](C)O)C(C)C)C(C)C)C(C)C	nt	nt	i	nt	i	i
Cc1cccc(-c2nc(Nc3ccc(N4CCOCC4)cc3)c3ccccc3n2)c1	i	i	i	i	i	2.82µM
Cc1ccccc1-n1c2nc(=O)[nH]c(=O)c-2cc2c(Cl)cccc21	i	nt	nt	nt	nt	nt
O=c1c2ncn([C@@H]3O[C@@H]4COP(=O)(O)O[C@H]4[C@H]3O)c2nc2[nH]c(-c3ccccc3)cn12	nt	nt	i	nt	i	i
CCOc1ccc(NC(=O)N2CCC(CN3CCc4ccccc4C3)CC2)cc1	50.1µM	nt	nt	nt	nt	nt
Cc1ccn2c(Nc3ccc4c(c3)OCO4)c(-c3ccc(O)cc3)nc2c1	11µM	i	i	nt	i	16µM
CCOc1ccc(NC(=O)N(CCN2CCOCC2)Cc2ccc3c(c2)CCCN3CC)cc1	8.9µM	i	i	i	i	i
CCOC(=O)CNc1c(-c2ccc(OC)cc2)nc2ccc(Cl)cn12	?	i	i	i	i	?
